A selection: hits, their analogues and other compounds. The true share with any hit is near 0.71%.
beta cell repl: MIN6 beta-cell proliferation induction; MIN6 cells proliferation, ATPlite luminescence, 48 h; cells starved in 0.2% serum; 100% = growth in 10% serum; proliferation, % at 10 µM; 330,000 compounds, 0.29% hits;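 active = compounds whose signal lies at least 3.5 SD above the mean of all wells on their plate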;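 also: 0% = DMSO-treated cells in low-serum medium and 100% = 10% serum control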
hiPSC survival: increases survival of single human iPS cells. hiPSC single-cell survival, ATPlite luminescence; 100% = ROCK inhibitor wells, 0% = DMSO. survival enhancement, % at 20 µM. 360,000 compounds, 0.044% hits; in the data active = survival enhancement above about 18%;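 also: cells exposed to compounds for 16 hours before the ATP read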
TAG inh: reduces triacylglycerol accumulation in H9c2 cells; Nile Red lipid (TAG) fluorescence; cells loaded with 200 µM oleic acid; inhibition, % at 12.5 µM; 230,000 compounds, 0.66% hits; AID 651582;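 active = pattern-corrected inhibition of lipid staining of at least 50% with the nuclear-stain viability signal not falling by more than 50%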;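 also: 0% = DMSO wells and 100% = triacsin C control wells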
TAG conf: confirmation of triacylglycerol accumulation inhibitors; shares compounds with TAG inh; H9c2 lipid accumulation, Nile Red fluorescence; cells loaded with 200 µM oleic acid; inhibition, % at 12.5 µM; 990 compounds, 71% hits; AID 651629;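 active = mean inhibition across replicates of 40% or more; inactive = mean inhibition below 40%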;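 also: plate controls were DMSO only wells for no effect and Triacsin C treated wells for full effect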
* marks the source's active call; other numbers are inactive results; . = no result given.

SMILES	beta cell repl	hiPSC survival	TAG inh	TAG conf
Cc1ccc(S(=O)(=O)N2CCC(=O)N([C@H](COC(=O)Nc3ccccc3)Cc3ccccc3)CC2)cc1	.	-1.1	.	.
O=C(c1cccc([N+](=O)[O-])c1)N1CCN(c2cccc(Cl)c2)CC1	0.0	5.8	5.7	.
COc1ccc(-c2csc(NC(=S)NC(=O)/C=C/c3ccco3)n2)cc1Br	-3.4	-0.7	78.9*	86.6*
O=C(O)CCC1C(=O)NC(=O)CC1c1ccccc1 (stereo unspecified)	.	3.4	0.4	.
CCOC(=O)Nc1ccc2c(c1)C(=NNC(=S)NC)c1ccccc1-2	.	-4.0	57.7*	69.8*
O=C(O)c1cc(C(=O)C2CCCCC2)c[nH]1	-2.6	-0.9	6.1	.
O=c1ccn2c(n1)SC(c1ccccc1)C2 (stereo unspecified)	.	3.1	8.6	.
O=C(Nc1nc2nc(-c3ccccc3)cc(-c3ccccc3)n2n1)c1ccco1	-2.0	0.3	64.2*	30.8
Cc1ccc(C(=O)N2CCCC2(C)C(=O)NCC(C)C)cc1F (stereo unspecified)	.	-0.1	18.9	.
COc1ccc(N=C2C(=Nc3ccc(OC)cc3)N(c3ccc(OC)cc3)C(=S)N2C(=O)c2ccc(OC)cc2)cc1	-3.3	-0.1	54.2*	99.1*
C#CCN(C[C@@H]1[C@@H](OC(=O)NCC2CCCCC2)[C@@H](OC(=O)NCC2CCCCC2)CN(C(=O)OC(C)C)N1C(=O)OC(C)C)S(=O)(=O)c1ccc(C)cc1	.	-0.2	50.6*	61.2*
CCN(CC)CCNC1=NCCn2c1cc1cc(OC)ccc12	-5.3	-4.5	15.7	.
C[C@H]1CN([C@@H](C)CO)C(=O)CCCn2cc(nn2)CO[C@@H]1CN(C)C(=O)Nc1ccc(N2CCN(C)CC2)cc1	.	0.1	-1.8	.
NC(=O)NC(CC(=O)OCC(=O)Nc1nnc(-c2ccccc2)o1)c1ccc(Cl)cc1 (stereo unspecified)	.	4.4	-24.5	.
CCN(CC)S(=O)(=O)c1ccc(S(=O)(=O)N(CC(=O)Nc2ccccc2)CC2CCCO2)cc1 (stereo unspecified)	-1.1	-2.8	.	.
O=C1CCCN1CCCNc1nc(NCc2cccs2)nc2ccsc12	.	9.4	6.0	.
C#CCOCCOCCOCCNc1nc(N2CCN(C(=O)[C@H]([C@@H](C)CC)n3cc([C@@H](N)CO)nn3)CC2)nc(N2CCN(C(=O)[C@H](CCCCN)n3cc([C@@H](N)CC(C)C)nn3)CC2)n1	10.4	.	.	.
COCCNC(=O)C1(C)CCCN(C(=O)c2ccc3c(c2)CCO3)C1 (stereo unspecified)	.	10.7	13.4	.
C=CCOc1ccc(-c2nc3c(c(=O)[nH]c(=O)n3Cc3ccccc3)n2CCCOC)cc1	-1.8	-0.4	.	.
COc1cc(OC)c2c(-c3ccccc3)cc(=O)oc2c1C(CCN1CCOCC1)c1ccc(N(C)C)cc1 (stereo unspecified)	.	-2.9	10.0	.
OCCN1CCN(CCCN2c3ccccc3Sc3ccc(Cl)cc32)CC1	-8.1	-0.2	16.9	.
Cc1cccc(NC(=O)CCNC(=O)c2ccco2)c1C	1.6	1.8	8.5	.
COc1cc(/C=N/NC(=O)C(NC(=O)c2ccccc2)c2n[nH]c(=O)c3ccccc23)ccc1OCC(N)=O (stereo unspecified)	-0.6	0.1	.	.
C[C@H]1CN([C@@H](C)CO)C(=O)c2cc(Br)cnc2O[C@H]1CN(C)C(=O)C1CC1	.	2.6	3.6	.
CCOc1c(Cl)cc(/C=C/C(=O)N(CC)CC(=O)NCc2cccs2)cc1OC	-2.2	-0.4	59.1*	42.6*
SMILES	beta cell repl	hiPSC survival	TAG inh	TAG conf
CCc1noc(C)c1C(=O)NCCN1C(=O)S/C(=C\c2ccccc2F)C1=O	.	6.7	6.3	.
C=CCN1C(=O)/C(=C2/Sc3ccccc3N2C)SC1=Nc1ccccc1C	0.0	1.2	60.7*	38.8
COc1ccc(Cc2c(C3CCCCC3)nc3c(Cl)cc(C(F)(F)F)cn23)c(C)c1	.	-0.6	.	.
OC(c1ccc(F)cc1)c1nc(-c2cc3ccccc3o2)cs1 (stereo unspecified)	.	6.5	-22.3	.
COc1ccc(-c2ccc3[nH]c4c(c3c2)CCN2C[C@@H]([C@H](C)OC(=O)Nc3cc(Cl)cc(Cl)c3)[C@@H](N(C)C(=O)Nc3cc(Cl)cc(Cl)c3)C[C@@H]42)cc1	.	0.3	73.1*	84.5*
Cc1ccc(S(=O)(=O)N2CCCCC2)cc1NC(=O)Cn1ncc(Cl)c(Cl)c1=O	-6.0	-5.3	48.1	.
Cc1nc(N/N=C/c2cccc(F)c2)cc(N2CCOCC2)n1	-4.2	0.2	64.3*	67.8*
COc1ccc(NC(=O)Nc2nc(C(N)C3CCCCC3)cs2)cc1 (stereo unspecified)	.	-2.9	42.3	.
CCOc1ccccc1NC(=O)C(CC(C)C)NC(=O)C1CCCCC1 (stereo unspecified)	1.5	-1.0	50.5*	35.2
Cc1nc2c(ccc3nc(NC(=O)C(c4ccccc4)c4ccccc4)sc32)s1	-6.1	2.5	29.6	.
Brc1ccc(-c2csc(NNC3=NCCCCC3)n2)cc1	-5.8	-1.3	130.5*	129.3*
CC(C)C[C@H](CO)N(Cc1ccccc1)S(=O)(=O)N(Cc1ccccc1)[C@@H](CO)CC(C)C	-6.2	2.6	55.6*	45.9*
CC(C)(C)NCCC(O)c1cc(C(F)(F)F)nc2c(C(F)(F)F)cccc12 (stereo unspecified)	.	-2.6	65.5*	62.7*
C/C(=N\NC(=O)C1CC1)c1ccccc1Br	-0.3	0.2	-14.5	.
Cc1ccccc1C(=O)N/N=C/c1cccc2ccccc12	-3.5	-0.8	.	.
Cc1cc(C)nc(NC(=NCCc2c[nH]c3ccccc23)NC(=O)Nc2ccccc2)n1	-4.2	2.1	.	.
CCOc1ccc(OCC)c(NC(=O)CN(c2ccc(OC)cc2)S(=O)(=O)c2c(C)noc2C)c1	-2.1	-0.2	.	.
FC(F)Oc1ccc(-c2csc(NNC3=NCCCCC3)n2)cc1	-4.8	-2.2	118.9*	124.7*
O=C(Nc1nc(-c2ccc(Cl)cc2Cl)cs1)c1ccc(OCC2CCCO2)cc1 (stereo unspecified)	-6.2	-1.9	23.7	.
CCCNC(=O)c1cc2c(c(-c3cccc(-c4ccccc4F)c3)n1)[C@H](CCO)N(C(=O)CC1CC1)C2	.	-0.7	.	.
Cc1cc2nc(-c3nnnn3Cc3ccccc3)c(=O)[nH]c2cc1C	.	0.7	.	.
O=S(=O)(NCc1cccnc1)c1cccn1-c1ncc(C(F)(F)F)cc1Cl	-0.6	-0.3	-12.3	.
CC(=O)O[C@H]1C(=O)[C@@]2(C)C([C@H](OC(=O)c3ccccc3)[C@]3(O)C[C@H](OC(=O)[C@H](O)[C@@H](NC(=O)c4ccccc4)c4ccccc4)C(C)=C1C3(C)C)[C@]1(OC(C)=O)CO[C@@H]1C[C@H]2O (stereo partly specified)	-6.0	-0.4	.	.
COCCN1C(=O)c2ccccc2C1c1nnnn1Cc1ccccc1 (stereo unspecified)	.	-0.3	.	.
Cc1ccc(Cl)cc1NC(=S)N/N=C/c1cccc2ccccc12	-3.9	-0.3	68.6*	85.2*
COC(=O)c1ccc(Oc2cc(C)nc(SC)n2)cc1	-0.6	-1.0	50.6*	41.2*
